# Screening results: PubChem BioAssay, National Center for Advancing Translational Sciences (NCATS)
# Compounds with a hit are over-represented: about 2.4% of the library has one in this group of screens.
# Apoferritin bind: qHTS Assay for Identification of Novel General Anesthetics; Ferritin light chain (Equus caballus), P02791; apoferritin/1-aminoanthracene competitive binding, fluorescence; Potency, µM (highest dose often 77.5 µM), for inactives: at the highest dose activity change, negative = displacement, hits mostly inhibitors; 350,000 compounds, 0.074% hits; also: % is scaled to controls: 0 for no effect and ±100 for the full control effect; nearly all actives have a fitted effect of over 20% in size
# Target sequence (P02791 2-175 limits assumed): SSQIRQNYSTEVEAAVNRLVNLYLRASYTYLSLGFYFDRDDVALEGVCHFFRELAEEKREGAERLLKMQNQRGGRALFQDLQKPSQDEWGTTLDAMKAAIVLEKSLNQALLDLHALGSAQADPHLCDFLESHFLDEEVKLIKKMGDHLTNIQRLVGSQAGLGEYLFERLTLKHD
#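 Read-out: endpoint 1-AMA fluorescence, excitation 380 nm and emission 535 nm, after compounds sit 10 min at room temperature with 10 uM horse-spleen apoferritin in 50% saturated 1-AMA/PBS. Values come from four-parameter Hill fits.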
# S2 tox: Viability Counterscreen for Primary qHTS for Inhibitors of ATXN expression; S2 cells (HEK-293 line with an ATXN2-luciferase reporter) viability, CellTiter-Fluor protease fluorescence, 24 h; Potency, µM (titrated, usually from 56.7 µM), most hits filed as cytotoxic; 400,000 compounds, 0.49% hits; also: nearly all actives have a fitted effect of over 40% in size
# TGFb SMAD3 inh: qHTS for Inhibitors of TGF-b | HepG2 CAGA-GFP TGF-b/SMAD3 reporter, GFP fluorescence, 18 h; TGF-beta stimulated, 500 pg/mL final | Potency, µM (doses to about 46.1 µM), without a hit: top-dose activity, negative = inhibition, hits mostly inhibitors | 410,000 compounds, 1.2% hits | AID 588855, 2011; also: % is scaled to controls: 0 for no effect and ±100 for the full control effect; nearly all actives have a fitted effect of over 65% in size
#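 Inhibition of TGF-beta-driven CAGA-GFP reporter expression in HEPG2 cells is measured by cellular GFP fluorescence after 18 h stimulation with 500 pg/mL recombinant TGF-beta in 1% FBS medium at 37 degrees C.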
# ATXN2 expr inh: Primary qHTS for Inhibitors of ATXN expression; HEK-293 ATXN2-luciferase reporter, luminescence, 24 h; Potency, µM (titrated, usually from 57 µM), for inactives: at the highest dose activity change, negative = inhibition, most hits filed as inhibitors; 360,000 compounds, 0.72% hits; AID 1745845, 2022; also: % is scaled to controls: 0 for no effect and ±100 for the full control effect; nearly all actives have a fitted effect of over 55% in size
#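 ATXN2-luciferase reporter cells (luciferase flanked by upstream and downstream ATXN2 gene portions) were treated 24 h at 37 °C with compounds at up to 57 uM. SteadyGlo luminescence gave expression; GF-AFC fluorescence gave viability.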
# HepG2 viability: qHTS for Inhibitors of TGF-b: Cytotox Counterscreen; HepG2 CAGA-GFP viability, ATP luminescence, 18 h; Potency, µM (doses to about 46.1 µM), for inactives: at the highest dose activity change, negative = cytotoxicity, hits mostly cytotoxic; 410,000 compounds, 0.76% hits; AID 588856, 2011
#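 HepG2 CAGA-GFP cells (1000/well, DMEM with 1% FBS) received compound, then TGF-beta at 500 pg/mL final, and were incubated 18 hours at 37 degrees C. Viability was read by CellTiter-Glo luminescence. Media-only wells were set as complete cell-killing and DMSO as no toxicity.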
# * = called active by the depositor; i = inactive; ? = inconclusive; . = no result shown. Calls follow the shape of the dose curve; as a rule, active = well fitted curve in the direction sought with a large enough effect; inconclusive = small, poorly fitted or top-dose-only effect, or another doubt; inactive = no such curve, though single readings can be large; an effect the other way counts as inactive or inconclusive. Potency is read from the fitted curve at half-maximal effect.
SMILES,Apoferritin bind,S2 tox,TGFb SMAD3 inh,ATXN2 expr inh,HepG2 viability
CCn1c(CN2CCC(C)CC2)nc2cc(NC(=O)COc3ccc(Cl)c(C)c3)ccc21,6%,?,4µM*,?,-37%
C=CCNC(=O)c1cc(Cl)ccc1Cl,-12%,i,3%,2%,-2%
OCCN1CCN(Cc2ccc3c(c2)CN(Cc2cnc(-c4ccccc4)s2)CCO3)CC1,.,i,.,.,.
O=S(=O)(c1ccccc1)N1CCN(c2ccnc3cc(Cl)ccc23)CC1,-19%,?,?,13µM*,-30%
COCCCNC(=O)Cn1cc(/C=C(\C#N)C(=O)NC2CCCC2)c2ccccc21,-9%,i,11%,.,2%
C=C(NNC(C)=O)c1ccc(O)cc1,.,.,5%,.,-5%
Cc1cc(Nc2cccc(C(F)(F)F)c2)nc2ccc(NC(=O)Cc3ccc(Cl)cc3)cc12,448%,i,?,20µM*,10µM*
C=CCC[C@@H](Cc1ccc(F)cc1)C(=O)OC[C@@H](Cc1c[nH]c2ccccc12)NC(=O)[C@@H](CC=C)CC(=O)N(CCO)Cc1ccccc1,.,?,13µM*,?,-69%
Cc1ccc(Nc2nc(N)nc(CCl)n2)cc1,-12%,.,?,11µM*,-23%
Cc1cc(O)c2ccccc2c1O,.,?,.,8.9µM*,.
O=C1CC(c2cc(Br)ccc2F)c2cc3c(cc2N1)CCC3 (stereo not given),-6%,4.5µM*,-4%,?,4%
Oc1ccccc1C1C=C(c2ccc3c(c2)OCO3)NC(c2ccc(F)c(Br)c2)N1 (stereo not given),.,.,?,.,-59%
COC(=O)N1C(=O)[C@](CC(C)C)(c2ccccc2)N1C(=O)OC,-15%,?,8.9µM*,2%,-61%
COc1cc(NC(=O)Nc2nc(C(N)C3CCCCC3)cs2)cc(OC)c1OC (stereo not given),.,?,?,?,11µM*
CN1OC[C@@H]2CN(Cc3ccccc3)[C@H](c3cccc(-c4ccc(C#N)cc4)c3)C[C@@H]21,.,i,10µM*,-16%,-30%
CCn1nc(C)c(CNC(=O)CC2C(=O)NCCN2CC(C)(C)C)c1C (stereo not given),-3%,i,7%,4%,3%
Cc1ccc(-n2c(SCc3ccccc3F)nc3[nH]ncc3c2=O)cc1C,-20%,?,?,?,-113%
COc1ccc(C2c3ccc4ccccc4c3Oc3ncn(CCCO)c(=N)c32)cc1OC (stereo not given),-12%,?,11µM*,?,-120%
O=C(Nc1ccc(S(=O)(=O)Nc2ncccn2)cc1)c1ccc(Br)cc1,.,?,-1%,.,-5%
CCn1c(=O)c2c(nc(C=Cc3ccc(OC)c(OC)c3)n2C)n(CC)c1=O,.,i,.,?,.
O=C(CSc1nc2c(oc3ccccc32)c(=O)[nH]1)Nc1cccc(Cl)c1,-10%,?,11µM*,10%,-62%
CC(=O)Nc1cccc(-c2ccnc3c2CC(C(=O)Nc2ccc(F)c(Cl)c2)O3)c1 (stereo not given),.,.,?,?,-29%
Cc1cc(C)cc(CN2CCOc3ccc(CN4CCC(O)(c5cccnc5)CC4)cc3C2)c1,.,i,.,.,.
O=[N+]([O-])c1ccc(S(=O)Cc2ccccc2)c([N+](=O)[O-])c1 (stereo not given),.,21µM*,7.9µM*,?,-115%
CCn1c(C(=O)NCc2cccc(Br)c2)cc2oc3ccccc3c21,275%,.,.,.,-56%
SMILES,Apoferritin bind,S2 tox,TGFb SMAD3 inh,ATXN2 expr inh,HepG2 viability
COc1cc(C=c2c3ccccc3n3c2cc(-c2ccccc2)[n+]3C)cc(OC)c1OC,.,?,?,?,-34%
CC(=O)c1ccc(NS(=O)(=O)c2ccc(CC(C)C)cc2)cc1,35µM*,i,16µM*,-13%,-92%
Cc1ccc2c(c1)c1c(n2CC(O)CNC(C)(C)C)CCCC1 (stereo not given),-23%,?,?,-21%,-63%
COc1ccc(-c2nnc3n2N=C(C)CS3)cc1,-8%,i,2%,8%,-14%
Cc1ccc(-c2ccc(C3C(C#N)=C(N)Oc4n[nH]c(C)c43)o2)cc1 (stereo not given),-14%,i,?,-3%,16µM*
Cc1ccc(-c2ccc(/C=C3\C(=O)ON=C3c3ccccc3)o2)c([N+](=O)[O-])c1,-15%,35µM*,-4%,?,-17%
O=C(NCC1CCN(Cc2ccccc2Cl)CC1)c1cc2ccc3cccnc3c2[nH]1,-8%,.,16µM*,.,16µM*
COc1cc(OC)c(/C=C/c2cc3c4ccccc4ccc3[n+](C)c2)c(OC)c1,.,.,-4%,.,-20%
Cc1cccc2nc(CNC(=O)CN3Cc4cc(Cl)ccc4OC(C)C3)cn12 (stereo not given),.,i,.,.,.
Cc1ccc(C(=O)N/N=C\c2ccc(-c3ccc(Cl)c(Cl)c3)o2)cn1,-5%,?,11µM*,?,-96%
COc1ccccc1CN1CCC(CNC(=O)c2cnn(-c3ccc(Cl)cc3)c2C2CCN(C(=O)OC(C)(C)C)CC2)CC1,?,.,10µM*,.,-108%
O=C(c1cccc(Cl)c1)N1CCN(c2ccc3c(c2)C2CC3CCN2C(=O)OCc2ccccc2)CC1 (stereo not given),.,?,11µM*,0%,0%
O=C(CSc1cccc2cccnc12)N/N=C/c1ccc(O)cc1,6%,i,-12%,.,-46%
COc1ccc2nc(N=Nc3ccc(O)c4ccccc34)sc2c1,-10%,14µM*,?,14µM*,-12%
COc1ccc(NC(=O)c2cc3c(-c4ccccc4F)nn(C)c3s2)c(OC)c1,-2%,i,2%,-20%,-4%
C[C@]12c3[nH]c4ccc(Cl)cc4c3CCN1C(=O)[C@@H](CC(=O)NCCN1CCOCC1)C[C@@H]2C(=O)N1CCOCC1,.,i,3%,9%,-2%
O=C(NCC1CCN(Cc2ccc(F)cc2)CC1)C1CCCN(c2ncnc3c2nc2n3CCCCC2)C1 (stereo not given),-11%,?,13µM*,.,-52%
Cc1cccc(Nc2c3c(nc4ccccc24)CCC3)c1,-7%,i,?,?,-32%
CC(C)C[C@H](NC(=O)CNC(=O)c1cc(Cl)ccc1Cl)B1OC(=O)CC(CC(=O)O)(C(=O)O)O1 (stereo not given in full),.,.,.,0.22µM*,.
COC(=O)c1ccccc1NC(=O)CSc1cc(-c2ccccc2)nc(C)n1,?,.,?,.,3%
Cc1cc(-c2ccc(N=Nc3ccc4c(S(=O)(=O)O)cc(S(=O)(=O)O)c(N)c4c3O)c(C)c2)ccc1N=Nc1ccc2c(S(=O)(=O)O)cc(S(=O)(=O)O)c(N)c2c1O,.,13µM*,.,.,.
Cc1cc2c(C)cc(=O)[nH]c2cc1NC(=O)CCl,-10%,11µM*,?,.,-66%
CN(C(=O)COc1ccccc1C(=O)Nc1ccccc1)c1ccccc1,.,.,?,.,-26%
